PubChem BioAssay AID463173 (ICCB-Longwood Screening Facility, Harvard Medical School, 2010)
Hit rate of the full screen: of about 52,000 compounds, about 4,300 (8.3%) were called active. No stated cut-off is given here; in the data, active means survival mostly below about 52% (no sharp cut-off); inactive means mostly above about 56%. This excerpt belongs to a sample that is enriched for actives.

test system: DeltatarO mutant; assay: growth inhibition of S. aureus wild type versus tarO mutant, primary screen, teichoic acid synthesis inhibitors, RN4220, OD600 (AID 463173); details: OD600, 18 h, active compounds read low, screened at 18.75 µg/mL (by protocol)

Compound | survival
O=C(CN1C(=O)C2(SCC(=O)N2c2cccc(Cl)c2)c2ccccc21)NCCc1ccccc1 (stereo unspecified) | 104% (inactive)
CCCC12CN3CC(C)(CN(C1)C3c1cn(CC)c3ccccc13)C2=O (stereo unspecified) | 83% (inactive)
COc1ccc(CCNC(=O)CCc2c(C)nc3cc(-c4ccccc4OC)nn3c2C)c(OC)c1 | 54% (active)
CCc1ccc(Cn2nnc3c(=O)[nH]c(C4CCCN(C(=O)c5cccc(Cl)c5)C4)nc32)cc1 (stereo unspecified) | 74% (inactive)
CCOC(=O)c1c(N)sc2c(OC)c(Br)ccc12 | 1% (active)
CCc1ccc(NC(=O)c2sc3nc(C)c(Cl)c(C)c3c2NC(=O)c2ccccc2)cc1 | 76% (inactive)
O=C(NCc1ccccc1Cl)c1ccc(CS(=O)(=O)c2ccc(Br)cc2)o1 | 127% (inactive)
CC(C)N1C(=O)C(O)(c2c[nH]c3ccccc23)c2ccccc21 (stereo unspecified) | 129% (inactive)
CCN(CC)C(=O)CSc1nc2cc3c(cc2c(=O)n1CCCCCC(=O)NCc1ccc(OC)cc1)OCO3 | -1% (active)
COc1ccc(CNC(=O)Cn2nc(N3CCN(c4ccccc4)CC3)ccc2=O)c(OC)c1 | -2% (active)
COc1cc(OC)c(C2C=C(c3ccc(C)cc3)Nc3c(C(=O)Nc4ccccc4)cnn32)cc1OC (stereo unspecified) | 48% (inactive)
Cc1cc(C(=O)Nc2c(C)nn(Cc3ccc(F)cc3)c2C)no1 | 156% (inactive)
O=C(Cn1c(=O)nc(-c2ccccc2)c2ccccc21)NCCc1ccc(Cl)cc1 | 70% (inactive)
O=C(CSc1nc2ccsc2c(=O)n1Cc1ccccc1Cl)NCc1ccc(Cl)cc1 | 101% (inactive)
Cc1ccc(CNC(=O)c2nc(S(=O)(=O)Cc3ccc(C)cc3)ncc2Cl)cc1 | 41% (active)
CCOc1ccc(CCNC(=O)c2c(C)oc3ncn(C)c(=O)c23)cc1 | 84% (inactive)
OCCN(Cc1ccccc1)Cc1ccccc1O | 102% (inactive)
O=C(Nc1ccc(F)c(Cl)c1)N1CCC2(CC1)Oc1ccccc1C(=O)N2Cc1ccccc1F | 55% (inactive)
O=C(COc1ccccc1)Nc1nnc(S(=O)(=O)N2CCCC2)s1 | 39% (active)
CCOC(=O)CSc1nc2sc3c(c2c(=O)n1Cc1ccccc1)CCC(C(C)(C)C)C3 (stereo unspecified) | 61% (inactive)
O=C(CCS(=O)(=O)c1cc(Br)cc2c1N(C(=O)C1CC1)CC2)N1CCN(c2ccccc2)CC1 | 91% (inactive)
CCOC(=O)c1cnn(-c2ccc(C(=O)Nc3ccc(OC(F)(F)F)cc3)cc2)c1N | 124% (inactive)
CCc1c(C)sc(NC(=O)c2cc(-c3ccc(OC)c(OC)c3)on2)c1C#N | 149% (inactive)

Compound | survival
Cc1ccc2nc(-c3ccc(N4CCOCC4)cc3)c(Nc3ccccc3C)n2c1 | 71% (inactive)
COc1ccc(-c2nc3cc(C(C)C)ccc3o2)cc1NC(=O)COc1ccc(C)cc1C | 37% (active)
CCN1CCN(c2cc(C)c3cc(NC(=O)/C=C/c4cccc(Cl)c4)ccc3n2)CC1 | 44% (active)
Cc1cccc(OCC(=O)Nc2ccc(S(=O)(=O)Nc3onc(C)c3C)cc2)c1C | 40% (active)
COC(=O)c1ccccc1NC(=O)c1cc(=O)c2ccc(C)c(C)c2o1 | 72% (inactive)
COc1ccc(NC(=O)c2sc3nc4c(cc3c2N)CCCCCC4)cc1 | 127% (inactive)
COCCN=Cc1c(NCCOC)nc2ccccn2c1=O | 103% (inactive)
Cc1ccc2oc(C(=O)Nc3nnc(CC(C)C)s3)cc(=O)c2c1 | 63% (inactive)
COc1ccc(-c2nnc(SCC#N)o2)cc1 | 74% (inactive)
CN(C)c1ccc(C(CNC(=O)c2ccccc2)N2CCc3ccccc32)cc1 (stereo unspecified) | 115% (inactive)
CCOC(=O)c1c(C)oc2nc(C)nc(N3CCN(c4ccccc4)CC3)c12 | 83% (inactive)
CSc1ccc(CCNC(=O)CCCn2nc(C)c3sc4ccccc4c3c2=O)cc1 | 76% (inactive)
CCCOc1ccc(CNC(=O)c2oc3ccc4c(c3c2C)C(=O)CC(C)(CC)O4)cc1 (stereo unspecified) | 68% (inactive)
CC(=NC1CC1)C1=C(O)c2ccccc2C1=O | 92% (inactive)
Cc1ccc2cc3cc(C(=O)N(C)c4ccccc4C)oc3nc2c1 | 53% (active)
CCOc1ccc(CCNS(=O)(=O)c2c(C)nc3sc(C)cn3c2=O)cc1OCC | 58% (inactive)
COc1ccccc1C(=O)Nc1cccc(C(=O)OCc2cc(=O)n3ccsc3n2)c1 | -4% (active)
CCc1ccccc1NC(=O)C1=C(C)C(=O)OC12CCCCCC2 | 58% (inactive)
Cc1ccc(S(=O)(=O)Nc2ccc(-c3ccc(N4CCCCCC4)nn3)cc2)c(C)c1 | 70% (inactive)
Cc1ccc(Cl)cc1NC(=O)CCCn1c(=O)c2cccn2c2cccnc21 | 100% (inactive)
CCn1c(SCc2cccc(Br)c2)nnc1-c1nonc1NC(C)=O | 108% (inactive)
CCc1ccc(S(=O)(=O)c2nnn3c2nc(NCCNC(C)=O)c2cc(Cl)ccc23)cc1 | 74% (inactive)
CCOc1ccc(C(=O)NCCn2cc(SCC(=O)Nc3ccccc3)c3ccccc32)cc1 | 71% (inactive)

Compound | survival
Cc1ccccc1NC(=O)Cn1nc(-c2ccc(F)cc2)c2cnc3ccccc3c21 | 25% (active)
CCC(=O)C1=C(c2ccccc2)N(C(=O)CC)n2c(nnc2C2CCCCC2)S1 | 55% (inactive)
CCCN(CCC)c1cc(C)nc2nc(-c3ccc(C(C)(C)C)cc3)nn12 | 103% (inactive)
O=C(Nc1nc2ccc(F)cc2s1)c1nc(S(=O)(=O)Cc2ccccc2)ncc1Cl | 17% (active)
CCOc1ccc(CCNC(=O)c2cn(C)c3ccc(S(=O)(=O)N4CCCCC4)cc3c2=O)cc1OCC | 101% (inactive)
COc1ccc(-c2nc3cc(C)ccn3c2NC(=O)c2ccc(C)c(C)c2)cc1 | 68% (inactive)
CCOc1ccc(-c2nc(Cn3c(=O)cc(-c4ccccc4)c4c(C)nn(C)c43)c(C)o2)cc1 | 128% (inactive)
O=S(=O)(c1ccc(Cl)cc1)c1nnn2c1nc(N1CCCCC1)c1sccc12 | 52% (inactive)
COc1ccc(CN=C(N)N=C(N)N)cc1 | 95% (inactive)
O=C(c1ccco1)N1CCN(C(c2ccccc2)c2nnnn2Cc2ccccc2)CC1 (stereo unspecified) | 88% (inactive)
COc1ccccc1C(=O)NCc1ccc2c(c1)CCN2C(=O)c1cccc(C)c1 | 77% (inactive)
Cc1ccc(-n2c(=O)c3oc4ccccc4c3n(CC(=O)Nc3ccc(F)c(Cl)c3)c2=O)cc1C | 65% (inactive)
O=C(NCc1ccc(F)cc1)c1cc(-c2ccc(Cl)cc2)n[nH]1 | 85% (inactive)
O=C(Nc1ccc(Cl)c(-c2nc3cc(Cl)ccc3o2)c1)c1cc([N+](=O)[O-])ccc1N1CCOCC1 | 111% (inactive)
COc1ccccc1CNC(=O)CCc1c(C)c2ccc(OC)c(C)c2oc1=O | 74% (inactive)
COc1ccc(CNC(=O)CSc2n[nH]c(-c3ccc(F)cc3)n2)cc1 | 109% (inactive)
CCOC(=O)c1cc(NC(=O)c2ccc(F)cc2)c(=O)n2c1oc1ccc(Cl)cc12 | 127% (inactive)
Cc1ccc(-c2ccc(=O)n(CC(=O)Nc3ccc(C)cc3Cl)n2)cc1 | 50% (inactive)
CCOC(=O)c1ccc(NC(=O)CN2C(=O)C(C)(C)c3ccccc32)cc1 | 115% (inactive)
Cc1ccc(NC(=O)C2CCN(S(=O)(=O)c3c(C)noc3C)CC2)cc1 | 105% (inactive)
Cc1ccc(Cl)c2c1N[C@@H](c1ccc(C(=O)O)cc1)[C@H]1CC=C[C@@H]21 | -10% (active)
Cc1oc2ncnc(N3CCOCC3)c2c1C(=O)NCCc1ccccc1 | 89% (inactive)
COc1cccc(CNC(=O)c2cc(S(=O)(=O)N3CCCCC3)c[nH]2)c1 | 64% (inactive)

Compound | survival
Cc1ccc2c(c1)N(C(=O)N1CCC(C(=O)NCc3cccs3)CC1)CC(C)O2 (stereo unspecified) | 91% (inactive)
CC(C)CC(=O)Nc1ccc(Cl)c(-c2nc3ccccc3[nH]2)c1 | 39% (active)
CCOc1ccc(S(=O)(=O)NCC(c2ccc(N(C)C)cc2)N2CCc3ccccc32)cc1 (stereo unspecified) | 49% (inactive)
COC(=O)c1cc2oc3ccccc3c2n1Cc1cccc(C)c1 | 31% (active)
O=C(C1COc2cc(S(=O)(=O)Nc3ccc(Cl)cc3)ccc2O1)N1CCCC1 (stereo unspecified) | 71% (inactive)
Cc1cccc(OCC(=O)Nc2ccccc2OCc2cc(=O)n3cc(C)ccc3n2)c1 | 94% (inactive)
CC(C)(Oc1ccc(Br)cc1)C(=O)Nc1cc(-c2nc3ccccc3[nH]2)ccc1Cl | 76% (inactive)
CC(Oc1ccccc1F)C(=O)Nc1ccc(-c2nc3ccccc3s2)cc1 (stereo unspecified) | 107% (inactive)
COc1cccc(-c2ccc3c(N)c(C(=O)c4ccc(F)cc4)sc3n2)c1 | 17% (active)
COc1ccc(NC(=O)C2=CC(c3ccc4c(c3)OCO4)=NS(=O)(=O)N2C)cc1 | 88% (inactive)
Cc1c(-c2ccccc2)n(-c2ccccc2O)c2nc3c(c(=O)n(C)c(=O)n3C)n12 | 94% (inactive)
COc1ccc(Cn2c(=O)[nH]c3cc(C(=O)N4CCN(c5cc(C)ccc5C)CC4)ccc3c2=O)cc1 | 73% (inactive)
CCOC(=O)c1[nH]c2ccccc2c1NC(=O)c1ccccc1F | 53% (inactive)
O=C(NC1CCN(C(=O)NC2CCCCC2)CC1)c1ccc(F)cc1 | 85% (inactive)
CC(=O)c1ccc(NC(=O)/C=C/c2ccc(C)o2)cc1 | 48% (inactive)
CC1N=C2c3ccccc3N=C(SCC(=O)NCCc3ccc(Cl)cc3)N2C1=O (stereo unspecified) | 80% (inactive)
COc1ccc(OCc2ccc(-c3nc(C#N)c(N4CCCCC4)o3)o2)cc1 | 42% (active)
COc1cc2nc(NCc3ccc(C)cc3)n3nc(-c4ccccc4)nc3c2cc1OC | 61% (inactive)
Cc1ccc(C2Nc3ccccc3-n3c(-c4ccccc4)c4c(=O)n(C)c(=O)n(C)c4c32)cc1 (stereo unspecified) | 41% (active)
COc1ccc(CNc2ncnc3c2c(-c2ccccc2)cn3-c2cccc(C)c2)cc1 | 67% (inactive)
COc1ccc(C(=O)N2CC(=O)Nc3ccc(Br)cc3C2c2ccc(F)cc2)cc1OC (stereo unspecified) | 48% (inactive)
COc1ccc(CNC(=O)Cn2c(=O)cc(-c3ccccc3)c3c(C)nn(C)c32)cc1 | 67% (inactive)
